Measurements: PubChem BioAssay (EPA / NIEHS)
Where “and” joins values, the source holds several entries; their conditions need not be identical. Equal values may be shown once. Results filed as inconclusive are left out. More than one record can exist for a structure, and the calls need not agree. Calls of active or inactive are those of the source. Rule for the calls: active = hit-call score of the fitted dose curve at least 0.9, where 1 is the maximum; inconclusive = response in the unintended direction; inactive = score below 0.9.

How the values were obtained:
[1] = biological target: Nuclear receptor subfamily 1 group I member 2 (Mus musculus) (UniProt O54915); experiment: ATG_mPXR_XSP1: Attagene TRANS-FACTORIAL Multi-Species (XSP1) HepG2 Assay for mouse Pregnane X Receptor (PXR) (AID 2283803)
Sequence of Nuclear receptor subfamily 1 group I member 2 (Mus musculus) (O54915 whole entry, looked up, the tested form may be a part): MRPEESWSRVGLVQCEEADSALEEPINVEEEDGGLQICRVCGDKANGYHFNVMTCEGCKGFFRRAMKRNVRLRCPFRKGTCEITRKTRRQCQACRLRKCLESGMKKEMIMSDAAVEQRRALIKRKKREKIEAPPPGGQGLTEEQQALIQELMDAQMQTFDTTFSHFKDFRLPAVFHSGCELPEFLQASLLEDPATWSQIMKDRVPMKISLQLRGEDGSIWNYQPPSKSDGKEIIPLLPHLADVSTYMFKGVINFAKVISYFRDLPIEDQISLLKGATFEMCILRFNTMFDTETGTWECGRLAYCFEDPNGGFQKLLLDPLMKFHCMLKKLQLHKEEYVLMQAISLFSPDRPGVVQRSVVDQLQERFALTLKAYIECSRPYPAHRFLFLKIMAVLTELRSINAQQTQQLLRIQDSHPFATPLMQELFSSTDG
Procedure, shortened: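 Transiently transfected HepG2 cells expressing a receptor-Gal4 chimera drive a GAL4-UAS reporter; 3 nM 6-alpha-fluorotestosterone included. Reporter mRNA read 24 h post-dose by RT-PCR and capillary electrophoresis; gain of signal relative to DMSO.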

[2] = biological target: frog Thyroid hormone Receptor alpha (TRa), thra-a (gene 397942) (UniProt P15204); experiment: ATG_frTRa_XSP1: Attagene TRANS-FACTORIAL Multi-Species (XSP1) HepG2 Assay for frog Thyroid hormone Receptor alpha (TRa) (AID 2283804)
Sequence of frog Thyroid hormone Receptor alpha (TRa), thra-a (gene 397942) (P15204 whole entry, looked up, the tested form may be a part): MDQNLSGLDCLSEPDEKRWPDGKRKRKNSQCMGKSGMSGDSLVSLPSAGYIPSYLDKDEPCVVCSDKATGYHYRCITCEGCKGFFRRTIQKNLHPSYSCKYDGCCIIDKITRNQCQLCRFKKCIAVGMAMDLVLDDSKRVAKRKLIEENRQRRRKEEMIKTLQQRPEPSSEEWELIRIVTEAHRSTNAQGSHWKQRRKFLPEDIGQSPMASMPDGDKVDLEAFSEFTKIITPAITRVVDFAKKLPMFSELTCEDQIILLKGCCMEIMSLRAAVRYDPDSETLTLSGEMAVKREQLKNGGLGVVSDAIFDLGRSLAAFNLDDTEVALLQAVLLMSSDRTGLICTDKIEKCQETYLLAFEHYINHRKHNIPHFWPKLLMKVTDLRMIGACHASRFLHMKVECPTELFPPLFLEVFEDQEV
Procedure, shortened: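 HepG2 cells transiently transfected with frog TRa-GAL4 chimeric reporter units, dosed 24 hr with 3 nM 6-alpha-fluorotestosterone present; reporter mRNA quantified by RT-PCR, fluorescent labelling and capillary electrophoresis, gain of signal versus DMSO.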

[3] = biological target: human Thyroid hormone Receptor alpha (TRa), THRA (gene 7067) (UniProt P10827); experiment: ATG_hTRa_XSP1: Attagene TRANS-FACTORIAL Multi-Species (XSP1) HepG2 Assay for human Thyroid hormone Receptor alpha (TRa) (AID 2283805)
Sequence of human Thyroid hormone Receptor alpha (TRa), THRA (gene 7067) (P10827 whole entry, looked up, the tested form may be a part): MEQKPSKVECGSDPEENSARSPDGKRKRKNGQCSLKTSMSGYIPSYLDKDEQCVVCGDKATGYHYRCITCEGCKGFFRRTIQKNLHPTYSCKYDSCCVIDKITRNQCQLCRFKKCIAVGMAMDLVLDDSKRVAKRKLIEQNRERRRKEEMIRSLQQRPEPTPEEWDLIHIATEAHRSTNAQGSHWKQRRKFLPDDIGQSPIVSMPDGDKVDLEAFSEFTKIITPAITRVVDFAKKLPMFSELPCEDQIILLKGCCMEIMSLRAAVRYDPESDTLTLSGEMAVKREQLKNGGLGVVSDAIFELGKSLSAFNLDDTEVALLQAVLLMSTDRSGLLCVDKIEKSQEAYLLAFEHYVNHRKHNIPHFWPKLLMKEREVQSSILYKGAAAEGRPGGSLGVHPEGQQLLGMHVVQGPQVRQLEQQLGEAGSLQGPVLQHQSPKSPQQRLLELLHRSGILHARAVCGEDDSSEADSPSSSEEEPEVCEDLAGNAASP
Procedure, shortened: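 HepG2 cells transiently transfected with GAL4-UAS reporter units expressing chimeric NR-Gal4 proteins, dosed 24 hours with 3 nM 6-alpha-fluorotestosterone present. Reporter mRNA measured by RT-PCR and capillary electrophoresis; gain of signal fitted versus DMSO.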

[4] = system: turtle Thyroid Hormone Receptor, alpha (TRa), gene 101949057; experiment: ATG_trTRa_XSP1: Attagene TRANS-FACTORIAL Multi-Species (XSP1) HepG2 Assay for turtle Thyroid Hormone Receptor, alpha (TRa) (AID 2283806)
Procedure, shortened: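 HepG2 cells transiently transfected with GAL4-UAS reporter units and chimeric receptor-Gal4 constructs, with 3 nM 6-alpha-fluorotestosterone present. Reporter mRNA was quantified 24 h after dosing by RT-PCR, 6-FAM labelling and capillary electrophoresis; gain of signal versus DMSO.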

[5] = biological target: zebrafish Thyroid Hormone Receptor alpha (TRa), thraa (gene 30670) (UniProt Q98867); experiment: ATG_zfTRa_XSP1: Attagene TRANS-FACTORIAL Multi-Species (XSP1) HepG2 Assay for zebrafish Thyroid Hormone Receptor alpha (TRa) (AID 2283807)
Procedure, shortened: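 HepG2 cells transiently transfected with GAL4-UAS reporter units including a zebrafish TRa–Gal4 chimera, dosed 24 h with 3 nM 6-alpha-fluorotestosterone present. Reporter mRNA quantified by RT-PCR and capillary electrophoresis; gain versus DMSO.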

[6] = biological target: human Thyroid hormone Receptor beta (TRb), THRB (gene 7068) (UniProt P10828); experiment: ATG_hTRb_XSP1: Attagene TRANS-FACTORIAL Multi-Species (XSP1) HepG2 Assay for human Thyroid hormone Receptor beta (TRb) (AID 2283808)
Sequence of human Thyroid hormone Receptor beta (TRb), THRB (gene 7068) (P10828 whole entry, looked up, the tested form may be a part): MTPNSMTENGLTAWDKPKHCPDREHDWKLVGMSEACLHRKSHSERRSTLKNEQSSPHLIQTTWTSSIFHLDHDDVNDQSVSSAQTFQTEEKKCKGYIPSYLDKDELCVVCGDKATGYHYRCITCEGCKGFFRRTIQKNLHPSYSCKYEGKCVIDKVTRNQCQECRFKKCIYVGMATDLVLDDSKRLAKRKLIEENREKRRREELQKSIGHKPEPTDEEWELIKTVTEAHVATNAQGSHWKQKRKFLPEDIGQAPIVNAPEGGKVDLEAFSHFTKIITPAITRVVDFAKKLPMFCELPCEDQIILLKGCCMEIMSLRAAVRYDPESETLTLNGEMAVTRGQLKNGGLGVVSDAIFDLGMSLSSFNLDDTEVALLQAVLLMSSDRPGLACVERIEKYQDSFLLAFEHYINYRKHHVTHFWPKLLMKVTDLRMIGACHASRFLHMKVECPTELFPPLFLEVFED
Procedure, shortened: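 HepG2 cells transiently transfected with reporter units driving GAL4-UAS reporters for chimeric NR-Gal4 proteins; 24 h chemical exposure with 3 nM 6-alpha-fluorotestosterone present. Reporter mRNA quantified by RT-PCR and capillary electrophoresis, gain of signal versus DMSO.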

[7] = biological target: zebrafish Thyroid Hormone Receptor beta (TRb), thrb (gene 30607) (UniProt Q9PVE4); experiment: ATG_zfTRb_XSP1: Attagene TRANS-FACTORIAL Multi-Species (XSP1) HepG2 Assay for zebrafish Thyroid Hormone Receptor beta (TRb) (AID 2283809)
Sequence of zebrafish Thyroid Hormone Receptor beta (TRb), thrb (gene 30607) (Q9PVE4 whole entry, looked up, the tested form may be a part): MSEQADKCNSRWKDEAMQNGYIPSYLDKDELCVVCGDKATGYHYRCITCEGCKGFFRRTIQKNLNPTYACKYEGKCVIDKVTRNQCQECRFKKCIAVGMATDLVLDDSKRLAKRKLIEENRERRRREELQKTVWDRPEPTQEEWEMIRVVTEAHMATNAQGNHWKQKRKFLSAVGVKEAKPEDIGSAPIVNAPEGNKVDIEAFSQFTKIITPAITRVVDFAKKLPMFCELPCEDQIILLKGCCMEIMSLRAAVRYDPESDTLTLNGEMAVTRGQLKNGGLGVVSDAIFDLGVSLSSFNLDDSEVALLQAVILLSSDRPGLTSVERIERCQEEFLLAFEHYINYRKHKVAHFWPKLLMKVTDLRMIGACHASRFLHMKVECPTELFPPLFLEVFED
Procedure, shortened: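 HepG2 cells transiently transfected with multiplexed GAL4-UAS reporter units expressing chimeric zebrafish TRb–Gal4. Dosed 24 h with 3 nM 6-alpha-fluorotestosterone present; reporter mRNA measured by RT-PCR, HpaI digestion and capillary electrophoresis; gain of signal versus DMSO.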

[8] = ATG_XTT_Cytotoxicity_XSP1: Cytotoxicity Assessment in the Attagene TRANS-FACTORIAL Multi-Species (XSP1) HepG2 Assay (AID 2283810)
Procedure, shortened: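 XTT viability readout taken at 24 hours post-dosing in HepG2 liver cells co-treated with 3 nM 6-alpha-fluorotestosterone. Signal loss relative to DMSO controls reflects cytotoxicity.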

[9] = system: turtle Estrogen Receptor (ERa), gene 101933533; experiment: ATG_trERa_XSP2: Attagene TRANS-FACTORIAL Multi-Species (XSP2) HepG2 Assay for turtle Estrogen Receptor (ERa) (AID 2283812);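 note: human HepG2 liver cells transiently expressing turtle ERa-Gal4 chimeric receptor; actives raise reporter signal above DMSO so AC50 reflects agonist activity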
Procedure, shortened: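 HepG2 cells transiently transfected with GAL4-UAS reporter units expressing turtle ERa-Gal4 chimera. Reporter mRNA measured after 24 h dosing by RT-PCR, fluorescent labelling and capillary electrophoresis; gain of signal fitted versus DMSO.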

[10] = biological target: Estrogen receptor beta (Homo sapiens) (UniProt Q92731); experiment: ATG_hERb_XSP2: Attagene TRANS-FACTORIAL Multi-Species (XSP2) HepG2 Assay for human Estrogen Receptor (ERb) (AID 2283813);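 note: actives raise reporter mRNA above DMSO so AC50 reflects agonist induction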
Sequence of Estrogen receptor beta (Homo sapiens) (Q92731 whole entry, looked up, the tested form may be a part): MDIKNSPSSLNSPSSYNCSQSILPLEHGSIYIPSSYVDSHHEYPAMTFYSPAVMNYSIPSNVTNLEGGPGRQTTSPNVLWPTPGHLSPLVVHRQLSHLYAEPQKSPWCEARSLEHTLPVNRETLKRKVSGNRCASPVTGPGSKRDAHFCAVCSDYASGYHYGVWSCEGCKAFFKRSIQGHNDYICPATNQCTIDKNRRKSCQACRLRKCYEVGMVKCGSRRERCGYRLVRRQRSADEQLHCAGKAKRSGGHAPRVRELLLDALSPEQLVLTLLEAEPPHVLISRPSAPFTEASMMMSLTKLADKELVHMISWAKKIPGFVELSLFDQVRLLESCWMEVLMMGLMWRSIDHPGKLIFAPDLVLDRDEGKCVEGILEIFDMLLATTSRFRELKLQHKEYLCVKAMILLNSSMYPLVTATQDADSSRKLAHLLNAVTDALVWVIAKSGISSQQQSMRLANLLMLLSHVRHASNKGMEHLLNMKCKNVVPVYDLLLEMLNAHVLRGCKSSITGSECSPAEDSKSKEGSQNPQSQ
Procedure, shortened: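 HepG2 cells transiently transfected with GAL4-UAS reporter units and chimeric human ERb-Gal4, 24 h exposure. Reporter mRNA quantified by RT-PCR with FAM labelling, HpaI digestion and capillary electrophoresis; gain of signal versus DMSO.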

[11] = biological target: GAL4 Transcription Factor (Internal Marker), GAL4 (gene 855828) (UniProt P04386); experiment: ATG_GAL4_XSP2: Attagene TRANS-FACTORIAL Multi-Species (XSP2) HepG2 Assay for GAL4 Transcription Factor (Internal Marker) (AID 2283814);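 note: GAL4 reporter mRNA background control in MRTU transfected cells not a receptor target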
Sequence of GAL4 Transcription Factor (Internal Marker), GAL4 (gene 855828) (P04386 whole entry, looked up, the tested form may be a part): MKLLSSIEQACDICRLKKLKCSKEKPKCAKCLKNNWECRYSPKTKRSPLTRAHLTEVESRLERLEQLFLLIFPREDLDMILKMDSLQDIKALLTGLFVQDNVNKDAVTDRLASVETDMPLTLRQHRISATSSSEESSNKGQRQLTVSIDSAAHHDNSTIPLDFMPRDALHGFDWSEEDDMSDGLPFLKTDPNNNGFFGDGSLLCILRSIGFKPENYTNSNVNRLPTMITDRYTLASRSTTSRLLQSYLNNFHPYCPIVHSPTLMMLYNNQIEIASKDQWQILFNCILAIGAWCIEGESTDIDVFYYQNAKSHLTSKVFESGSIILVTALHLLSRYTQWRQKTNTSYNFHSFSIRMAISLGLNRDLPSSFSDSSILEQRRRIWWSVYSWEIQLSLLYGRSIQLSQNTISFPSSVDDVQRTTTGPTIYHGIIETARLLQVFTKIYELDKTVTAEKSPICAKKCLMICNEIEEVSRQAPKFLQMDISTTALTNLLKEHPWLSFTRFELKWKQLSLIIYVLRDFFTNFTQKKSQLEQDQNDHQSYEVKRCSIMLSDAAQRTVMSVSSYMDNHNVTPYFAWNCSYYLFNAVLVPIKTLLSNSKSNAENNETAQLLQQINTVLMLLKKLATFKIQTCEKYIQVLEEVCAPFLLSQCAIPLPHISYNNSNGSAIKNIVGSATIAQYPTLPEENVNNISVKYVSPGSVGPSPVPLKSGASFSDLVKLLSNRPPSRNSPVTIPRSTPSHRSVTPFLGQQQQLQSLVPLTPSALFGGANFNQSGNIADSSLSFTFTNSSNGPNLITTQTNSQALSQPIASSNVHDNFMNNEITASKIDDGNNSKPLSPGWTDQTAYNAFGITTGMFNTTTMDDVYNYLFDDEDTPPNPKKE
Procedure, shortened: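 HepG2 cells transiently transfected with GAL4-UAS reporter units, stimulated with 3 nM 6-alpha-fluorotestosterone plus 1.5 nM norgestrel, dosed 24 h. Reporter mRNA by RT-PCR/capillary electrophoresis; gain-of-signal fit versus DMSO, background control.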

[12] = biological target: zebrafish Estrogen Receptor (ER1), esr1 (gene 259252) (UniProt P57717); experiment: ATG_zfER1_XSP2: Attagene TRANS-FACTORIAL Multi-Species (XSP2) HepG2 Assay for zebrafish Estrogen Receptor (ER1) (AID 2283816)
Sequence of zebrafish Estrogen Receptor (ER1), esr1 (gene 259252) (P57717 whole entry, looked up, the tested form may be a part): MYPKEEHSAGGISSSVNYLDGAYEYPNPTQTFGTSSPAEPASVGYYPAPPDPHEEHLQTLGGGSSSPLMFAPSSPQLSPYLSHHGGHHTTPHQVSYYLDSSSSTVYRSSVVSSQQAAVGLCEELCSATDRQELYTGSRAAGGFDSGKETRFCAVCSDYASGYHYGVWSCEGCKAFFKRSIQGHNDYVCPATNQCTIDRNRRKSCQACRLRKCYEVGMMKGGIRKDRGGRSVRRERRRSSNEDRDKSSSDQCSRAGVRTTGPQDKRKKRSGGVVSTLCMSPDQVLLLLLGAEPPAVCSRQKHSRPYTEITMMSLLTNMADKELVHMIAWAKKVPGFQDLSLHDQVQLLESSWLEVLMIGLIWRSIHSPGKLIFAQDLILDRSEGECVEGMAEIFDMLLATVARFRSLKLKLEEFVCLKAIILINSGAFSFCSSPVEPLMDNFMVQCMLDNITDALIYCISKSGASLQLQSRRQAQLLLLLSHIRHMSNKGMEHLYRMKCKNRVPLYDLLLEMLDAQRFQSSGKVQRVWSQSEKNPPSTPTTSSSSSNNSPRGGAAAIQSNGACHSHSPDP
Procedure, shortened: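 HepG2 cells transiently transfected with a GAL4-UAS reporter and a chimeric zebrafish ER1-Gal4 construct, dosed 24 h. Reporter mRNA quantified by RT-PCR, labelling, HpaI digestion and capillary electrophoresis, relative to DMSO.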

[13] = biological target: chicken Estrogen Receptor (ERa), ESR1 (gene 396099) (UniProt P06212); experiment: ATG_chERa_XSP2: Attagene TRANS-FACTORIAL Multi-Species (XSP2) HepG2 Assay for chicken Estrogen Receptor (ERa) (AID 2283817);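 note: actives raise reporter signal above DMSO so AC50 reflects ER activation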
Sequence of chicken Estrogen Receptor (ERa), ESR1 (gene 396099) (P06212 whole entry, looked up, the tested form may be a part): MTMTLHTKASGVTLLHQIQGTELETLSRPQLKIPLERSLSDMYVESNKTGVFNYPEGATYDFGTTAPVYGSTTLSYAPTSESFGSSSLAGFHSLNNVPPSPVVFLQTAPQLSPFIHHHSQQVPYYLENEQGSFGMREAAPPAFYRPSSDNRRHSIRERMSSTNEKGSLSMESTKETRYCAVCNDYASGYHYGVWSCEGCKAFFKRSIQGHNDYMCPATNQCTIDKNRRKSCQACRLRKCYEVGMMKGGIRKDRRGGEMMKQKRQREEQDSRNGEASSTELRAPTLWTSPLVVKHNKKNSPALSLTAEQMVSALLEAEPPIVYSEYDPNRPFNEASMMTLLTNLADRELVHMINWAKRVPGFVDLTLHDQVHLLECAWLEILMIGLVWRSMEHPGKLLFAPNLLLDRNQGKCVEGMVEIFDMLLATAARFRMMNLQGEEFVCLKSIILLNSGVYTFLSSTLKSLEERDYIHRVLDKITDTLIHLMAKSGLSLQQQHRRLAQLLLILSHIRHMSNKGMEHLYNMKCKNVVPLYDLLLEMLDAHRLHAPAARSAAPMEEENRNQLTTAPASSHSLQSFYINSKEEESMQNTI
Procedure, shortened: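 Transiently transfected HepG2 cells expressing chimeric chicken ERa-GAL4 reporter units, dosed 24 h with 3 nM 6-alpha-fluorotestosterone and 1.5 nM norgestrel present. Reporter mRNA measured by RT-PCR and capillary electrophoresis; gain-of-signal fitted relative to DMSO.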

[14] = system: zebrafish Estrogen Receptor (ER2a), gene 317734; experiment: ATG_zfER2a_XSP2: Attagene TRANS-FACTORIAL Multi-Species (XSP2) HepG2 Assay for zebrafish Estrogen Receptor (ER2a) (AID 2283818);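 note: hits raise reporter mRNA so AC50 reflects activation of zebrafish ER2a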
Procedure, shortened: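 HepG2 cells transiently transfected with GAL4-UAS reporter units and chimeric zebrafish ER2a-Gal4, exposed 24 h; medium contains 3 nM 6-alpha-fluorotestosterone and 1.5 nM norgestrel. Reporter mRNA quantified by RT-PCR, HpaI digestion, capillary electrophoresis; gain versus DMSO.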

[15] = ATG_M_19_XSP2: Attagene TRANS-FACTORIAL Multi-Species (XSP2) HepG2 Assay for M32 Transcription Factor (Internal Marker) (AID 2283822)
Procedure, shortened: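 Internal background marker in a multi-species nuclear receptor TRANS panel: transfected HepG2 cells exposed 24 h, with 3 nM 6-alpha-fluorotestosterone and 1.5 nM norgestrel present. Readout is RT-PCR of reporter transcripts resolved by capillary electrophoresis, gain-of-signal versus DMSO.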

[16] = system: zebrafish Estrogen Receptor (ER2b), gene 317733; experiment: ATG_zfER2b_XSP2: Attagene TRANS-FACTORIAL Multi-Species (XSP2) HepG2 Assay for zebrafish Estrogen Receptor (ER2b) (AID 2283823);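 note: fitted upward as reporter gain over DMSO so potency reflects activation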
Procedure, shortened: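 Reporter transcripts quantified by RT-PCR, fluorescent labelling and capillary electrophoresis after 24 h dosing of transfected HepG2 expressing zebrafish ER2b-GAL4 fusion. Medium contained 3 nM 6-alpha-fluorotestosterone plus 1.5 nM norgestrel; DMSO baseline.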

[17] = ATG_M_06_XSP2: Attagene TRANS-FACTORIAL Multi-Species (XSP2) HepG2 Assay for M06 Transcription Factor (Internal Marker) (AID 2283811);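 note: hits are increases in signal above the DMSO baseline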
Procedure, shortened: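 HepG2 cells transiently transfected with GAL4-UAS multiple reporter units, medium containing 3 nM 6-alpha-fluorotestosterone and 1.5 nM norgestrel; reporter mRNA measured 24 hours post-dosing by RT-PCR and capillary electrophoresis. Internal background marker, gain of signal vs DMSO.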

[18] = system: turtle Androgen Receptor (AR), gene 101947425; experiment: ATG_trAR_XSP2: Attagene TRANS-FACTORIAL Multi-Species (XSP2) HepG2 Assay for turtle Androgen Receptor (AR) (AID 2283815)
Procedure, shortened: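 HepG2 cells transiently transfected with GAL4-UAS reporter units for chimeric NR-Gal4 receptors; 24 h dosing in presence of 3 nM 6-alpha-fluorotestosterone and 1.5 nM norgestrel. Reporter mRNA by RT-PCR and capillary electrophoresis, gain of signal versus DMSO.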

Measured: AC50

CC1(C)CCC(=Cc2ccc(Cl)cc2)C1(O)Cn1cncn1 (centres undefined)
active: [1] 5.78 µM | [13] 27.6 µM | [16] 115 µM
inactive: [2] | [3] | [4] | [5] | [6] | [7] | [8] | [9] | [10] | [11] | [12] | [14] | [15]

CC1(C)C(C=C(Cl)Cl)C1C(=O)OC(C#N)c1cccc(Oc2ccccc2)c1 (centres undefined)
inactive: [4] | [6] | [7] | [17] | [10] | [18] | [14]
active: [1] 0.579 µM | [9] 18 µM | [13] 22.8 µM | [16] 100 µM

COP(=S)(OC)SCn1nnc2ccccc2c1=O
inactive: [17] | [9] | [10] | [11] | [12] | [13] | [14] | [16]
active: [9] 16.4 µM | [13] 21.7 µM | [16] 132 µM

CCN(CC)C(=O)C(C)Oc1cccc2ccccc12 (centres undefined)
inactive: [2] | [3] | [4] | [6] | [7] | [8] | [17] | [10] | [12] | [14]
active: [1] 1.27 µM | [9] 10.5 µM | [13] 7.35 µM | [16] 65.7 µM

C=C(C)CN(CC)c1c([N+](=O)[O-])cc(C(F)(F)F)cc1[N+](=O)[O-]
active: [9] 4.03 µM and 12.5 µM | [13] 11 µM and 28.2 µM | [16] 33.3 µM and 38 µM
inactive: [17] | [10] | [12] | [14]
